Values without a mark were called inactive. Activity calls are given as the source filed them. Calls come from the whole dose curve; as a rule, active = well fitted curve in the direction sought with a large enough effect in the repeat runs; inconclusive = weak or mixed curves; inactive = flat fitted curve, though single readings scatter.
assay: qHTS assay to test for compound auto fluorescence at 535 nm (green) in HEK293 cells (AID 720680); conditions: green autofluorescence 485/535 nm; series mostly up to 46 µM
Excerpt: U.S. Tox21 Program National Center for Advancing Translational Sciences [NCATS] NIH Chemical Genomics Center [NCGC] U.S. Environmental Protection Agency [EPA] National Institutes of Environmental Health Sciences [NIEHS] National Toxicology Program [NTP] U.S. Food and Drug Administration [FDA] Tox21 Assay Overview: Compound auto fluorescence often interferes with screening of the compound library against various biological targets and signaling pathways. Some of these compounds may have fluorophoric properties. Such properties may interfere with the assay outputs resulting in false positives and/or negatives. To decrease such complications and ensure the compound activities are relevant in terms of biological response, the Tox21 10K compound library was screened for auto fluorescence. From the fluorophores used as reporter signals in our screening assays, the auto fluorescence equivalencies of compounds against three fluorophores have been evaluated: Triamterene, Fluorescein and Rose Bengal sodium for blue, green and red fluorescence, respectively. The fluorescence intensities were measured using Excitation/Emission wavelengths at 405/460nm, 485/535nm and 540/590nm for blue, green and red labels, respectively. This assay includes the green fluorescence data.
Tox21 Assay Protocol Summary: 2,000 HEK293 cells in 5 uL of culture medium containing 10% dialyzed FBS per well were dispensed into black wall/clear bottom 1536-well plates using a Multidrop Combi Dispenser (Thermo Scientific). The assay plates were incubated for 4-5 hr at 37C to allow cell attachment to the well bottom, followed by the transfer of 23 nL compound or DMSO vehicle by a pintool work station (Kalypsys, San Diego, CA). After the assay plates were incubated overnight at 37C and 5% CO2, fluorescence intensities in the assay plates were measured by an Envision (PerkinElmer, Shelton, CT) plate reader using three labels for measuring blue, green and red fluorescence at […] 460, 535 and 590nm respectively.
% is set by controls: 0 for no effect and ±100 for the full control effect.

| SMILES | outcome | fluorescence, % of fluorescein |
| --- | --- | --- |
| N=C(N)c1ccc(OCCCOc2ccc(C(=N)N)cc2)cc1 | inactive |  |
| CCOC(=O)[C@H](CCc1ccccc1)N[C@@H](C)C(=O)N1[C@H](C(=O)O)C[C@@H]2CCC[C@@H]21 | inactive |  |
| Cc1c(O)cccc1O | inactive |  |
| CCOC(=O)Nc1ccc(NCc2ccc(F)cc2)nc1N | inactive |  |
| O=c1cc(CO)occ1O | inactive |  |
| NC(=O)c1ccc(N)cc1 | inactive |  |
| CN1CCN(c2cc3c(cc2F)c(=O)c(C(=O)O)cn3-c2ccc(F)cc2)CC1 | inactive |  |
| CCCCCCCCCCCCCCCCC | inactive |  |
| NCCc1cnc[nH]1 | inactive |  |
| O=[N+]([O-])c1ccc(F)cc1F | inactive |  |
| FC(F)OC(Cl)C(F)(F)F (stereo not given) | inactive |  |
| CC(C)(C)c1nnc(NS(=O)(=O)c2ccccc2)s1 | inactive |  |
| Brc1c(NC2=NCCN2)ccc2nccnc12 | inactive |  |
| O=c1[nH]c(=O)n([C@H]2C[C@H](O)[C@@H](CO)O2)cc1I | inactive |  |
| COC(=O)c1c(Cl)c(Cl)c(C(=O)OC)c(Cl)c1Cl | inactive |  |
| CC(=O)OCC(CCn1cnc2cnc(N)nc21)COC(C)=O | inactive |  |
| CCc1ccc(O)c(OC)c1 | inactive |  |
| N#Cc1ccc(C2CCCc3cncn32)cc1 (stereo not given) | inactive |  |
| Cn1cc(S(C)=O)c(=O)c2ccc(F)cc21 (stereo not given) | inactive |  |
| CN(C)CCCNCCCN(C)C | inactive |  |

| SMILES | outcome | fluorescence, % of fluorescein |
| --- | --- | --- |
| CC(=O)CC(C)(C)C1CCCCC1 | inactive |  |
| NC(=O)Nc1ccccc1 | inactive |  |
| CCC(C)S (stereo not given) |  | 0.0934% [at 3.72 µM] |
| CC(C)CNCC(C)C | inactive |  |
| CCCc1cc(C(N)=S)ccn1 | inactive |  |
| Cc1ccc(C#N)cc1 | inactive |  |
| CN1CC(=O)NC1=N | inactive |  |
| O=C(O)Cc1ccc(CCNS(=O)(=O)c2ccc(Cl)cc2)cc1 | inactive |  |
| Nc1c2c(nc3ccccc13)CCCC2O (stereo not given) | inactive |  |
| OCCCC1CCCCC1 | inactive |  |
| NC(CSCC(=O)O)C(=O)O (stereo not given) | inactive |  |
| Cc1cc2c(cc1S(N)(=O)=O)S(=O)(=O)CCC2 | inactive |  |
| OC1CCCCC1c1ccccc1 (stereo not given) | inactive |  |
| CCCCC/C=C\CCC=O | inactive |  |
| CCN1CCC[C@H]1CNC(=O)c1cc(S(N)(=O)=O)ccc1OC | inactive |  |
| O=C1CC2CC1C1CCCC21 (stereo not given) | inactive |  |
| CC(=O)Nc1ccc(S(N)(=O)=O)cc1 | inactive |  |
| COC(=O)c1ccc(C)cc1C1=NC(C)(C(C)C)C(=O)N1 (stereo not given) | inactive |  |
| N=C(N)c1ccccc1 | inactive |  |
| CN1CCCC1 | inactive |  |

From PubChem BioAssay (Tox21)
